According to PubChem BioAssay (NCI):
Compounds without any hit were thinned out: in the full panel of roughly 79,000, 15% have a hit. Rule as the data show it: active = growth inhibition above about 70%; inactive = the rest.

Legend:
[1] = NCI Yeast Anticancer Drug Screen. Data for the rad50 strain (AID 155);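 also: 0% = growth of vehicle-only cultures of the same strain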; conditions: S. cerevisiae rad50 strain growth inhibition, stronger effect = higher value; at 50.0 µM unless noted
Method in brief: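 A DNA repair-deficient yeast mutant serves as the test organism; compound-induced growth inhibition is calculated against vehicle-treated cells.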

[2] = NCI Yeast Anticancer Drug Screen. Data for the mec2-1 strain (AID 157); conditions: S. cerevisiae mec2-1 strain, stronger effect = higher value; at 50.0 µM unless noted
Method in brief: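 mec2-1 yeast strain, carrying an alteration in DNA damage repair or cell cycle control, was exposed to compounds; growth inhibition was measured relative to vehicle-treated controls.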

[3] = NCI Yeast Anticancer Drug Screen. Data for the sgs1 mgt1 strain (AID 161);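 also: 0% = growth of cultures given vehicle only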; conditions: S. cerevisiae sgs1 mgt1 strain, stronger effect = higher value; at 50.0 µM unless noted
Method in brief: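 Growth of a repair-deficient yeast mutant was monitored after compound treatment and expressed as inhibition relative to vehicle-treated cultures.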

[4] = NCI Yeast Anticancer Drug Screen. Data for the cln2 rad14 strain (AID 165);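 also: 0% = growth equal to vehicle treated cultures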; conditions: S. cerevisiae cln2 rad14 strain, stronger effect = higher value; at 50.0 µM unless noted
Method in brief: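 Yeast carrying cln2 and rad14 alterations (cell cycle control and DNA damage repair) were exposed to compounds. Growth inhibition was measured against vehicle-treated controls.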

[5] = NCI Yeast Anticancer Drug Screen. Data for the bub3 strain (AID 167); conditions: S. cerevisiae bub3 mutant strain, stronger effect = higher value; at 50.0 µM unless noted
Method in brief: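 Inhibition values come from growth of compound-treated mutant yeast normalised to vehicle-treated controls.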

[6] = NCI Yeast Anticancer Drug Screen. Data for the mlh1 rad18 strain (AID 175); conditions: S. cerevisiae mlh1 rad18 strain growth inhibition, stronger effect = higher value; at 50.0 µM unless noted
Method in brief: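 Growth inhibition of the yeast strain was measured after compound exposure and expressed relative to vehicle-treated controls. The strain carries defined defects in DNA damage repair.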

Measured: growth inhibition

O=C(CCCCl)N1CCCCCC1
inactive: [1] -5.25% | [2] 11.6% | [3] -17.5% | [4] -37% | [5] 15.1% | [6] 5.7%

Cc1ccc2nc(Sc3c([N+](=O)[O-])ncn3C)[nH]c2c1
inactive: [1] -16.1% | [2] -16.4% | [3] -18.2% | [4] 5.75% | [5] -20.7% | [6] -25.4%

CCN(CC)c1ccc(/C=N/Nc2cc(C)nc3ccc(C4CCCCC4)cc23)cc1
inactive: [1] 25.8% | [2] 4.3% | [3] 21.1% | [4] 3.15% | [5] -2.35% | [6] 44.9%

COC(=O)C1CCCC1
inactive: [1] 3.75% | [2] -44% | [3] 16.2% | [4] 9.4% | [5] -2.8% | [6] 22.6%

COC(=O)c1cc(C(=O)OC)c(CC(=O)C(=O)NC2C3CC4CC(C3)CC2C4)nc1CC(=O)C(=O)NC1C2CC3CC(C2)CC1C3 (stereo not drawn)
inactive: [1] 0.5% | [2] 25.2% | [3] -11.9% | [4] 10.2% | [5] 13.7% | [6] 10.9%

Cc1ccc2oc3c(ccc(=O)n3C)c(=O)c2c1
inactive: [1] 28.6% | [2] 7.1% | [3] -17.6% | [4] -22.1% | [5] -35.5% | [6] -59.3%

COC(=O)c1cc(-c2ccc(N)cc2)n2c(N)nnc2n1
inactive: [1] 15% | [2] 23.4% | [3] 25.8% | [4] -1.55% | [5] 2.45% | [6] 18.6%

O=C(Oc1ccc(O)cc1)N(c1cccc2ccccc12)c1cccc2ccccc12
inactive: [1] 38% | [2] 18.1% | [3] 40.6% | [4] 22.4% | [5] 66% | [6] 44.2%

Cc1ccc(OCc2ccc([N+](=O)[O-])cc2)cc1
inactive: [1] 1.8% | [2] -12.2% | [3] -12.6% | [4] 13.9% | [5] -16.4% | [6] -16.8%

CC1(O)C2CC3CC(C2)CC1C3 (stereo not drawn)
inactive: [1] -1.1% | [2] -3.1% | [3] -13.3% | [4] -59% | [5] 13.2% | [6] 10.3%

C/C(=N\NC(=S)Nc1ccccc1)[C@H]1C2CCC(C2)C1C/C=C\CCCC(=O)O (stereo partly drawn)
inactive: [1] 26.1% | [2] 17.3% | [3] 25.9% | [4] 48.1% | [5] 37.5% | [6] 13.4%

Cn1ccn(C2CCCCC2)c1=O
inactive: [1] 3.35% | [2] 5.1% | [3] -0.25% | [4] -12.3% | [5] 35% | [6] 7.95%

CCCC(=O)N(C(C)C)C(C)C
inactive: [1] 11.2% | [2] 22% | [3] 12.5% | [4] 6.6% | [5] 8.5% | [6] 8.8%

O=C(Cc1ccc([N+](=O)[O-])cc1)Nc1cccc(O)c1
inactive: [1] -4.85% | [2] 29.2% | [3] -4.9% | [4] -13.5% | [5] 47.4% | [6] 14.8%

CC(=O)O[C@H]1[C@@H](OC(C)=O)C(C)(C)/C=C/[C@H](C)C(=O)[C@@]2(OC(C)=O)C[C@@](C)(OC(C)=O)[C@H](OC(C)=O)[C@@H]2[C@H]2OC(=O)CC[C@@]2(OC(=O)c2ccccc2)[C@@H]1OCC(C)C
inactive: [1] 3.85% | [2] -2.15% | [3] -15.8% | [4] 36% | [5] -22.3% | [6] -0.15%

NC(Cc1ccc2nc3c4ccccc4c(=O)cc-3oc2c1)C(=O)O (stereo not drawn)
inactive: [1] -23.4% | [2] -40.9% | [3] -14.6% | [4] 19.3% | [5] 10.1% | [6] -13.7%

Cc1ccc(C)c(NC(=O)Nc2ccccc2)c1
inactive: [1] 3.3% | [2] 4.25% | [3] -7.2% | [4] -25.1% | [5] 0.35% | [6] 1%

CC(=O)N(C(C)=O)c1c(N)n(C)c(=O)[nH]c1=O
inactive: [1] 12.7% | [2] -4.85% | [3] 6.6% | [4] 14.3% | [5] 2.75% | [6] 8.5%

CCCCC(C(=O)O)N(C)C (stereo not drawn)
inactive: [1] -15.9% | [2] -11.3% | [3] -5.8% | [4] -0.5% | [5] 2.4% | [6] -20.4%

SCCNCc1ccccc1
inactive: [1] 20.9% | [2] -13.1% | [3] 6.9% | [4] 9.85% | [5] 6.9% | [6] 10.2%

O=C(/C=C/c1ccc(OCC(=O)N2CCN(c3ccccc3)CC2)cc1)c1ccccc1
inactive: [1] 13% | [2] 16% | [3] 35.6% | [4] -5.95% | [5] 16.7% | [6] 10.7%

Cc1ccc(N2C(=O)C3CSCN3C2=O)cc1 (stereo not drawn)
inactive: [1] 31.2% | [2] 19.8% | [3] 6.85% | [4] 4.9% | [5] 9% | [6] 6.25%

Fc1cccc2c(SCc3ccc(Cl)cc3Cl)cnnc12
inactive: [1] -0.9% | [2] -1.25% | [3] 3.25% | [4] -44.5% | [5] 13.8% | [6] 2.85%

COc1ccc(Cl)cc1NC(=O)Oc1ccc(NC(C)=O)cc1
inactive: [1] 3.2% | [2] -0.6% | [3] -1.15% | [4] -1.3% | [5] 11% | [6] 4.25%

CC(=O)NC(CCCCNC(=O)N(CCCl)N=O)C(=O)NCc1ccccc1 (stereo not drawn)
inactive: [1] 1.2% | [2] -1.15% | [3] 0.7% | [4] 14.7% | [5] -2.35% | [6] -1.85%

Cc1ccc(S(=O)(=O)Oc2ccc3oc4cccc(NCCN(C)C)c4c(=O)c3c2)cc1
inactive: [1] -3.5% | [2] -13.7% | [3] -21.4% | [4] 5% | [5] -6.4% | [6] 3.1%

O=C(Nc1ccccn1)c1ccccc1Cl
inactive: [1] 1.1% | [2] 3.1% | [3] -9.5% | [4] 4.2% | [5] -5.9% | [6] 19.3%

OCC[P+](c1ccccc1)(c1ccccc1)c1ccccc1
inactive: [1] 17.6% | [2] 12.1% | [3] -6.2% | [4] 16.4% | [5] -6.05% | [6] -11.3%

CC1(C)OC2OC3C(O)C(=O)OC3C2O1 (stereo not drawn)
inactive: [1] -36.8% | [2] -16.9% | [3] -19.2% | [4] -20% | [5] -2.6% | [6] -7.1%

Nc1cccc(OCCCCCOc2cccc(N)c2)c1
inactive: [1] -35.1% | [2] -40.3% | [3] -5.75% | [4] 6.6% | [5] -34.5% | [6] -20.4%

C1CCC2=NCCCN2CC1
inactive: [1] -13.8% | [2] -23% | [3] 10.6% | [4] -4.8% | [5] 11.8% | [6] -1%

CC(C)OC(=O)Nc1cccc(Cl)c1F
inactive: [1] 15.9% | [2] -10.8% | [3] -6.2% | [4] -0.75% | [5] 8.2% | [6] 8.65%

O=C1C2(c3ccccc3)CCC1(c1ccccc1)C(c1ccccc1)=C2c1ccccc1
inactive: [1] 40.1% | [2] 26.9% | [3] 7.25% | [4] 23.9% | [5] 3.05% | [6] 37.5%

CCCNCCC
inactive: [1] 2.1% | [2] -5.4% | [3] 14.5% | [4] -12.4% | [5] 4.2% | [6] 1.65%

Cc1nc(N)c(N)c(=O)[nH]1
inactive: [1] -0.6% | [2] -1.35% | [3] -1.75% | [4] -5.6% | [5] -9.6% | [6] -2.6%

CC(C)=CC(=O)O
inactive: [1] 3.2% | [2] -3.3% | [3] -9.3% | [4] 20.3% | [5] 2.1% | [6] 7.9%

CCCN=C(N)C(C)=O
inactive: [1] 5.85% | [2] -4.9% | [3] -11.1% | [4] 4.85% | [5] 15.2% | [6] 2.1%

COCc1ccccc1-n1nccc1S(C)=O (stereo not drawn)
inactive: [1] -10.9% | [2] 25.4% | [3] 1.8% | [4] 4.1% | [5] 3.25% | [6] -2.6%
